Unmarked numbers belong to inactive results. A call without a number means that no potency is given here. Activity calls are given as the source filed them. The call rests on the fitted dose curve; in most records, active means well fitted inhibition curve with a large enough effect; inconclusive means small, poorly fitted or top-dose-only effect; inactive means flat fitted curve, though single readings scatter.
system: Nanoluciferase (engineered Oplophorus gracilirostris luciferase); experiment: Primary Nanoluciferase (NLuc) qHTS assay for identification of artifact compounds. (AID 1845222); details: NLuc-conditioned medium, Nano-Glo luminescence, 5 min; series mostly up to 54.1 µM;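 further: NLuc secreted into diluted conditioned medium of S16 cells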
Method in brief: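 qHTS format, against NLuc in S16 cell-conditioned medium. Nano-Glo substrate 1:100 was added after 15 min at room temperature. Luminescence was taken after a further 5 min.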

SMILES | activity, negative = inhibition | Potency
C=C1CC[C@@]2(OC1)O[C@H]1CC3[C@@H]4CC=C5C[C@H](O[C@H]6OC[C@@H](O)C(O)[C@@H]6O[C@@H]6O[C@@H](C)[C@H](O)[C@@H](O[C@@H]7O[C@H](CO)[C@@H](O)[C@H](O)[C@H]7O)[C@H]6O)C[C@@H](O)[C@]5(C)C4CC[C@]3(C)[C@H]1[C@@H]2C (some centres not stated) | -1.92% [at 11.6 µM] | 
CC1=C2C[C@@]3(C)[C@@H](CCC[C@@H]3C)C[C@@]2(O)OC1=O |  | inactive
CCCSc1nc(NC2CC2c2ccc(F)c(F)c2)c2nnn(C3CC(OCCO)C(O)C3O)c2n1 (configuration not stated) |  | inactive
CCc1nn(CCO)c(CC)c1Oc1cc(C#N)cc(C#N)c1 |  | inactive
CC(C)=CC[C@H]1O[C@]2(O)C([C@H]3CCC4[C@@]5(C)CC[C@H](O[C@@H]6O[C@H](CO)[C@H](O)[C@H](O[C@@H]7O[C@H](CO)[C@@H](O)[C@H](O)[C@H]7O)[C@H]6O[C@@H]6O[C@@H](C)[C@H](O)[C@@H](O)[C@H]6O)C(C)(C)C5CC[C@@]4(C)[C@]3(C)[C@H]2O)[C@@]1(C)O (some centres not stated) | -2.88% [at 11.6 µM] | 
C=CC(C)(O)CC/C=C(\C)C(=O)O[C@@H]1[C@@H](O)[C@H](OC(C)(C=C)CC/C=C(\C)C(=O)O)O[C@H](CO)[C@H]1OC(=O)/C(C)=C/CCC(C)(O)C=C (some centres not stated) |  | inactive
C=C1CCC2C(C)(C)CC(O)CC2(C)C1CCC(C)CC(=O)O (configuration not stated) |  | inactive

— PubChem BioAssay (NCATS)
